Rows were chosen to be rich in hits. Some 5.2% of all compounds tested hit in one or more screens of this group.
esBAF inh: Bmi1 luciferase reporter increase in mESCs, primary screen, esBAF inhibitor project, mouse ES cells, Bmi1 luciferase knock-in, single point | 24 h; 100% = twice the neutral-well signal | reporter increase, % at 12.5 µM | actives 2% (n = 350,000) | AID 602393, 2012; in the data active = activation above about 40%;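 also: 0% = median of the plate's neutral control wells and 100% = double that signal; a rise in the Bmi1 reporter signal indicates esBAF inhibition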
NR3A LBD binder: binders of NR3A ligand-binding domain, primary screen, biophysical, differential scanning fluorimetry, uHTS | Glutamate receptor ionotropic, NMDA 3A (GRIN3A) ligand-binding domain | NR3A LBD differential scanning fluorimetry, Tm shift; 0% = protein alone, 100% = glycine-bound protein | Tm shift relative to glycine control, % at 25 µM | actives 2.5% (n = 340,000) | AID 1259313, 2017;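 active = melting temperature shift of at least 10% of the positive control shift, at one fixed dose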
NadD inh: inhibitors of S. aureus NadD, primary screen, biochemical, colorimetric, uHTS; purified NadD enzyme, colorimetric absorbance read-out; inhibition, % at 20 µM; actives 0.78% (n = 360,000); AID 602399, 2012; in the data active = inhibition above about 26%
Vif imaging: HIV Vif self-association inhibitors, primary screen, imaging, HEK293T, single point. HEK293T cells, Vif self-association by quenched fluorescence, 24 h. inhibition, % at 7.49 µM. actives 0.35% (n = 340,000); in the data active = inhibition above about 50%, passing the limit was not always enough
SKN-1 inh: suppressors of acrylamide-induced Pgst-4::GFP reporter in worms, primary screen, SKN-1 inhibitor project, whole organism, uHTS, GFP/RFP fluorescence ratio, strain VP596; actives 0.49% (n = 360,000); C. elegans VP596 Pgst-4::GFP/RFP ratio, 24 h; inhibition, % at 21.8 µM; AID 624304, 2012;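 active = interference check ratio from 0.5 to 1.5 plus GFP to RFP signal ratio inhibition reaching or exceeding a fixed threshold, cut at about 30% in these data, passing the limit was not always enough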
SMARCA2 activ: SMARCA2 (BRM) function activators, primary screen, cell-based, luminescence, high throughput; MG213 cells, MMTV-luciferase reporter, dexamethasone, overnight; actives 1% (n = 370,000); AID 652017, 2013; activation, % at 9.1 µM; in the data active = activation above about 7.8%;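 also: 0% = vehicle wells and 100% = reference activator wells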
SMARCA2 conf: SMARCA2 (BRM) function activators, confirmation, cell-based, luminescence, triplicate; shares compounds with SMARCA2 activ; MG213 cells, MMTV-luciferase with dexamethasone, overnight; MG213 cells expressing E1A, Rb sequestered; DMSO wells 0%, reference activator 100%; activation, % at 9.1 µM; actives 30% (n = 3,500); AID 652260, 2013;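 active = activation above its plate's cutoff, the mean activation of tested wells plus 3 SD, cut at about 7.9% in these data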
VP16 Luc act: GAL4-VP16 luciferase reporter activation, counter-screen for SMARCA2 (BRM) activator project, cell-based, pG5luc, luminescence, high throughput | AID 686939, 2013 | HEK293 GAL4-VP16 pG5luc reporter; scaled: DMSO wells 0%, SAHA wells 100% | shares compounds with SMARCA2 activ | actives 41% (n = 3,500) | activation, % at 9.1 µM;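 active = activation above the solvent-only control well mean plus 3 SD, averaged across control plates, cut at about 5.2% in these data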
* marks the source's active call; other numbers are inactive results; nt = not tested or not shown.

SMILES	esBAF inh	NR3A LBD binder	NadD inh	Vif imaging	SKN-1 inh	SMARCA2 activ	SMARCA2 conf	VP16 Luc act
O=C(Nc1cc(Br)ccc1O)c1cc(-c2cccs2)on1	37	-2	16	25	-11	9.8*	8	4
COCC1CCN(Cc2nc(-c3cccs3)no2)C1 (centres undefined)	nt	-2	-1	-5	7	13*	2	6.0*
COc1ccc(CNC(=O)CN=C2NC(=O)C(c3ccccc3)(c3ccccc3)N2)cc1	nt	-3	-2	2	6	12*	0	0
O=C(C[C@@H]1C=C[C@@H](NS(=O)(=O)c2ccccc2F)[C@H](CO)O1)NCCCN1CCOCC1	-5	nt	nt	nt	nt	nt	nt	nt
C=CCN1C(=O)[C@@H](CC(=O)NCCCN2CCCC2=O)[C@]2(C(=O)OC)CCCCC=C12	nt	nt	nt	nt	nt	8.7*	-1	-2
N#C[C@H]1[C@H](c2ccc(C3=CCCCC3)cc2)[C@@H](CO)N1C(=O)c1cccc(F)c1	-3	nt	nt	nt	nt	nt	nt	nt
Cc1ccc(NC(=O)CSc2nc3ccccc3c(=O)n2CCCN2CCCCC2)cc1C	-3	-1	-2	-2	31	13*	6	3
COc1ccc(C(=O)Nc2ccc3c(c2)C(=O)N(C)C[C@@H](OC)[C@H](C)CN(C(C)=O)[C@H](C)CO3)cc1	-3	nt	nt	nt	nt	nt	nt	nt
O=C(NCc1cccs1)C1CCC(CNS(=O)(=O)c2ccc(Br)s2)CC1 (centres undefined)	2	0	-4	9	4	0	nt	nt
COc1ccc(OCc2ccc(/C=N\NC(=O)c3sccc3C)o2)cc1	nt	-4	2	-1	0	8.5*	9.4*	2
COc1ccccc1C(=O)COC(=O)c1cc(=O)[nH]c2ccccc12	nt	0	-8	9	-4	1	nt	nt
CCOC(=O)C1=C(C)N=c2s/c(=C3\C(=O)Nc4ccccc43)c(=O)n2C1c1ccc2c(c1)OCO2 (centres undefined)	-9	-6	26	-13	-6	11*	-2	0
COc1ccc(-c2cc(C(=O)Nc3ccc(OC)c(OC)c3)[nH]n2)c(C)c1	31	nt	3	5	22	1	nt	nt
Cc1cccc(NC(=S)NC(=O)c2ccc(-c3ccccc3)cc2)n1	28	-8	8	-5	2	11*	10*	6.7*
Cc1ccc(/C=C2/CCc3c([nH]c4ccccc34)C2=O)cc1	34	-1	11	12	-18	8.2*	3	11*
CCc1ccc2c(CN3CCc4ccccc43)cc(=O)oc2c1	5	-1	14	nt	20	-2	nt	nt
CC(=O)N[C@H]1C=C[C@H](CC(=O)NCC2CCCCC2)O[C@H]1CO	-4	nt	nt	nt	nt	nt	nt	nt
COc1ccc(NC(=O)N(C)C[C@H]2OCCCC[C@H](C)Oc3ccc(NS(=O)(=O)c4c(C)noc4C)cc3C(=O)N([C@H](C)CO)C[C@@H]2C)cc1	4	nt	nt	nt	nt	nt	nt	nt
CN1C(=O)c2cc(NC(=O)c3cccs3)ccc2OC[C@@H]2O[C@@H](CC(=O)NCC3CC3)CC[C@@H]21	-2	nt	nt	nt	nt	nt	nt	nt
COc1ccc(NC(=O)N(C)C[C@H]2Oc3c(NS(=O)(=O)c4cccs4)cccc3C(=O)N([C@H](C)CO)C[C@H]2C)cc1	-1	nt	nt	nt	nt	nt	nt	nt
Cc1nn(-c2cccc(C(F)(F)F)c2)c(Cl)c1/C=N/Nc1cccc(C(=O)O)c1	nt	-1	8	2	-1	12*	10*	16*
O=C(NNC(=O)C1CC2CCC1C2)c1sc2ccccc2c1Cl (centres undefined)	nt	-2	4	0	16	8.4*	5	5
CCCNC(=O)N1C[C@H](O)COC[C@@H]2O[C@@H](CC(=O)N3CCOCC3)CC[C@H]21	-4	nt	nt	nt	nt	nt	nt	nt
O=C(CCn1c(=O)oc2ccccc21)Nc1ccccc1	12	1	2	-4	3	9.0*	-2	1
COC(=O)CNc1c(-c2ccccc2)nc2ccc(Br)cn12	50*	-1	-3	0	27	14*	11*	6.8*
SMILES	esBAF inh	NR3A LBD binder	NadD inh	Vif imaging	SKN-1 inh	SMARCA2 activ	SMARCA2 conf	VP16 Luc act
Nc1ccc(N2CCN(c3cccc(Cl)c3)CC2)cc1	nt	-2	14	8	12	-5	nt	nt
CCN1CCc2c(OCC(=O)N3CCCCC3)cccc2C1=O	nt	2	-3	3	22	-4	nt	nt
Cc1cccc(C2NC(=O)c3c(sc(C)c3C)N2)c1O (centres undefined)	16	-3	1	15	4	0	nt	nt
Cc1cc(F)ccc1NC(=O)C1CCCO1 (centres undefined)	-6	0	-11	7	-9	-1	nt	nt
C(=N\N(c1ccccc1)c1ccccc1)/c1ccc2c(c1)OCO2	nt	-2	5	8	2	-2	nt	nt
Nc1ccc(O)c2c(=O)cc(-c3ccccc3Cl)oc12	nt	0	-1	nt	9	8.1*	7	11*
CC(=O)c1ccc(-c2cnc3c(NC=O)cc(-c4ccc(N5CCN(C)CC5)cc4)cn23)cc1	5	nt	26	5	-6	12*	16*	4
Cc1oc(-c2ccccc2Cl)nc1CS(=O)CC(=O)NCc1ccc2c(c1)OCO2 (centres undefined)	-1	1	-7	-2	-10	-2	nt	nt
COCC(=O)N1C[C@H](C)[C@@H](OC)CN(C)C(=O)c2ccc(NC(=O)c3ccc(OC)cc3)cc2OC[C@H]1C	-4	nt	nt	nt	nt	nt	nt	nt
COc1cccc2c1CCc1c-2nc2ccccc2c1C(=O)O	nt	2	0	13	10	11*	8.2*	5.9*
O=c1c(-c2ccco2)nc2ccccc2n1C(c1ccccc1)c1nc2ccccc2[nH]1 (centres undefined)	nt	nt	nt	nt	4	11*	8.9*	5.6*
c1ccc(-c2csc(Nc3ccc4c(c3)OCO4)n2)cc1	33	nt	-9	3	5	11*	3	9.3*
O=C1c2ccccc2-c2c1c1ccccc1c(=O)n2CCO	nt	-2	-1	4	19	16*	14*	7.7*

Compound activity deposited in PubChem by several laboratories.
